This is an account of results in PubChem BioAssay (NCATS).

Holding throughout (assay): qHTS profiling for inhibitors of Plasmodium falciparum proliferation (AID 504749); further: nearly all actives have a fitted effect of over 60% in size
Common to all, as to conditions: P. falciparum in erythrocytes, SYBR Green DNA, 72 h; series mostly up to 28.7 µM

One assay deals with CP247. The essentials:
(§1)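 SYBR Green fluorescence of parasite DNA, read after lysis and overnight dark incubation, measured growth over 72 h in erythrocyte culture at 0.3% parasitemia and 2.5% hematocrit. Data normalised to DMSO and 0.29 uM artemisinin, with plate-drift correction.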

Another assay deals with CP250. The essentials:
as §1

The next assay has as its system CP252. The essentials:
as §1

The next assay deals with CP256. The method, boiled down:
as §1

Another assay relates to CP260. The method, boiled down:
as §1

For the next assay, the system named is CP262. The essentials:
as §1

The subject of another assay is CP265. The method, boiled down:
as §1

Another assay concerns CP266. The method, boiled down:
as §1

Another assay relates to CP268. The method, boiled down:
as §1

Another assay has as its system CP269. The method, boiled down: as §1
The subject of the next assay is CP286. The method, boiled down:
as §1

The subject of the next assay is CP291. The essentials: as §1
A further assay concerns CP297. The method, boiled down:
as §1

Another assay deals with CP305. The method, boiled down:
as §1

In the next assay the test system is CP315. The essentials:
as §1

A further assay deals with CP325. The essentials: as §1
Another assay relates to CP329. The method, boiled down:
as §1

The next assay deals with CP335. The method, boiled down: as §1
The next assay relates to DFO2036. The method, boiled down:
as §1

The subject of a further assay is DIV14. The essentials:
as §1

Records with an inconclusive call do not appear. Activity calls are given as the source filed them. The call rests on the fitted dose curve; in most records, active means well fitted inhibition curve with a large enough effect; inconclusive means small, poorly fitted or top-dose-only effect; inactive means flat fitted curve, though single readings scatter.
Potency means the concentration at half of the fitted maximal effect.

Consider `COc1ccc2c(c1)c1c3n2CCN(C)C3=NCC1`, for which the Potency entry in the assay on CP247, in the assay with CP250, in the assay with CP252, in the assay on CP256, in the assay with CP260 and in the assay with CP262 was “inactive” each time. Also, the Potency entry in the assay on CP265, in the assay on CP266, in the assay with CP268, in the assay with CP269, in the assay on CP286 and in the assay on CP291 was “inactive” each time. Moreover, the Potency entry in the assay on CP297, in the assay on CP305, with CP315, in the assay on CP325, with CP329 and with CP335 was “inactive” throughout. For the same compound, the Potency entry with DFO2036 and in the assay with DIV14 was “inactive” throughout.

For the compound `O=C(NC1CCN(CCc2c[nH]c3ccccc23)CC1)c1ccccc1`, the Potency result in the assay with CP247, with CP250, with CP252, with CP256, with CP260 and in the assay on CP262 was “inactive” in each case. In addition, the Potency result in the assay on CP265, in the assay on CP266, in the assay on CP268, in the assay on CP269, with CP291 and in the assay on CP305 was “inactive” throughout. The Potency entry in the assay with CP315, in the assay on CP325, in the assay with CP329 and with DFO2036 was “inactive” each time.

With `CN1CCC[C@@H]1CCO[C@](C)(c1ccccc1)c1ccc(Cl)cc1`, the Potency result in the assay on CP256, in the assay with CP260, in the assay with CP262, in the assay on CP265, in the assay on CP315 and with CP325 was “inactive” in each case. Besides, the Potency result with DFO2036 was “inactive”.

On to `NC(=S)N/N=C/c1cccnc1`, for which the Potency result in the assay on CP250, with CP252, in the assay on CP256, in the assay with CP260, in the assay with CP262 and with CP265 was “inactive” throughout. In addition, the Potency result in the assay on CP266, with CP268, in the assay with CP269, in the assay with CP286, with CP291 and with CP297 was “inactive” throughout. The Potency result with CP305, in the assay on CP315, with CP325, with CP329, in the assay on CP335 and in the assay with DFO2036 was “inactive” throughout. For the same compound, the Potency entry in the assay with DIV14 is “inactive”.

Turning to `CC(C)Nc1cccnc1N1CCN(C(=O)c2cc3cc(NS(C)(=O)=O)ccc3[nH]2)CC1`, the Potency result in the assay on CP250, in the assay on CP252, with CP256, in the assay with CP260, in the assay on CP265 and with CP266 was “inactive” each time. Moreover, the Potency result in the assay on CP268, with CP269, with CP286, in the assay with CP291, in the assay on CP297 and in the assay with CP305 was “inactive” each time. Besides, the Potency entry in the assay on CP315, in the assay with CP325, in the assay with CP329, in the assay with CP335 and with DFO2036 was “inactive” each time. Also, the Potency in the assay with DIV14 was 0.379 µM (active).

In the case of `Cc1ccc(-c2ncc(Cl)cc2-c2ccc(S(C)(=O)=O)cc2)cn1`, the Potency entry in the assay on CP260, in the assay on CP262, in the assay with CP266, with CP286, in the assay on CP291 and in the assay with CP297 was “inactive” each time. Moreover, the Potency result with CP305, with CP315, in the assay with CP325 and in the assay on CP329 was “inactive” each time.

Turning to `CC(C)(Cc1c[nH]c2ccccc12)NCC(O)COc1ccccc1C#N` (stereo unspecified), the Potency result in the assay on CP315 and with CP325 was “inactive” throughout. Moreover, the Potency in the assay on DIV14 was 8.49 µM (active).

As to `O=C(CCN1CCN2CCCC2C1)N1c2ccccc2Sc2ccc(Cl)cc21` (stereo unspecified), the Potency entry in the assay with CP250, in the assay on CP262, in the assay on CP265, in the assay with CP268, in the assay with CP291 and with CP297 was “inactive” in each case. Moreover, the Potency result with CP305, in the assay with CP315, in the assay with CP325, in the assay on CP329 and in the assay on DFO2036 was “inactive” each time. Also, the Potency in the assay with DIV14 was 4.26 µM (active).

For `NC(=O)C1(N2CCCCC2)CCN(CCCC(=O)c2ccc(F)cc2)CC1`, the Potency entry in the assay with CP250, with CP252, in the assay with CP256, with CP262, with CP266 and in the assay on CP268 was “inactive” each time. For the same compound, the Potency entry with CP269, in the assay with CP286, in the assay with CP315, with CP325, with CP329 and in the assay with DFO2036 was “inactive” throughout.

Consider `CN1CCN(C2=Nc3cc(F)ccc3Cc3ccccc32)CC1`, for which the Potency result in the assay on CP250, in the assay on CP252, with CP260, with CP262, in the assay with CP268 and in the assay on CP269 was “inactive” in each case. Also, the Potency result in the assay with CP286, with CP291, with CP305, with CP315, with CP325 and in the assay on CP329 was “inactive” throughout. Besides, in the assay on DFO2036, the Potency entry is “inactive”.

Consider `CC(C)(C)NC[C@H](O)COc1nsnc1N1CCOCC1`, for which the Potency is 7.94 µM (active) in the assay on CP260; 6.31 µM (active) with CP265; 15.1 µM (active) in the assay on CP269; 13.5 µM (active) in the assay with CP291; 15.1 µM (active) in the assay on CP305; 8.49 µM (active) in the assay on CP335. Also, the Potency in the assay with DFO2036 is 6.31 µM (active); in the assay with DIV14, 3.38 µM (active). Also, the Potency result in the assay with CP262, in the assay with CP266 and in the assay with CP315 was “inactive” each time.

Consider `CN1CCN(CCC(=O)N2c3ccccc3Sc3ccc(C(F)(F)F)cc32)CC1`, for which the Potency result in the assay on CP250, in the assay on CP256, in the assay with CP260, in the assay with CP265, in the assay with CP268 and with CP269 was “inactive” in each case. In addition, the Potency entry in the assay with CP291, in the assay on CP297, with CP305, in the assay on CP315, in the assay on CP325 and with CP329 was “inactive” in each case. For the same compound, the Potency result with DFO2036 was “inactive”. In the assay with DIV14, the Potency is 8.49 µM (active).

As to `Cc1nc(-c2ccc(Cl)cc2)oc1COC(C)(C)C(=O)O`, the Potency entry in the assay with CP250, in the assay on CP252, in the assay with CP256, in the assay with CP260, in the assay with CP262 and in the assay with CP265 was “inactive” in each case. The Potency result in the assay on CP266, in the assay with CP268, in the assay with CP269, in the assay with CP286, in the assay on CP291 and with CP297 was “inactive” throughout. The Potency entry in the assay with CP305, in the assay on CP315, in the assay with CP325, in the assay on CP329, in the assay with CP335 and with DFO2036 was “inactive” throughout. Besides, the Potency entry in the assay on DIV14 was “inactive”.

For the compound `COc1ccc(C(Cl)=C(c2ccc(OC)cc2)c2ccc(OC)cc2)cc1`, the Potency in the assay with CP250 is 10 µM (active); with CP265, 10 µM (active); in the assay on DFO2036, 17.8 µM (active). Also, the Potency entry in the assay on CP262, in the assay with CP266, in the assay with CP269, with CP291, in the assay with CP297 and with CP315 was “inactive” in each case. Moreover, the Potency result in the assay with CP325 and in the assay on CP329 was “inactive” each time.

Regarding `CN(CCCN1c2ccccc2CCc2ccccc21)CC(=O)c1ccc(Cl)cc1`, the Potency in the assay on CP260 is 10 µM (active); in the assay on CP265 it was 11.2 µM (active); in the assay with CP286, 7.08 µM (active); with CP335 it was 13.5 µM (active); in the assay with DIV14, 4.26 µM (active). In addition, the Potency result in the assay on CP262, in the assay on CP305 and in the assay with CP315 was “inactive” in each case.

As to `CCN(CC)CCOc1ccc2c(c1)C(=O)c1cc(OCCN(CC)CC)ccc1-2`, the Potency in the assay on CP256 is 11.2 µM (active); with CP286, 10 µM (active); in the assay on DIV14, 13.5 µM (active). Further, the Potency result in the assay on CP262 and in the assay on CP315 was “inactive” each time.

Regarding `COc1cc([C@H]2Oc3cc([C@H]4Oc5cc(O)cc(O)c5C(=O)[C@@H]4O)ccc3O[C@@H]2CO)ccc1O`, the Potency entry in the assay with CP250, in the assay with CP252, in the assay with CP256, in the assay on CP260, with CP262 and in the assay with CP265 was “inactive” each time. Further, the Potency entry in the assay with CP266, with CP268, in the assay on CP269, with CP286, with CP291 and with CP297 was “inactive” in each case. Moreover, the Potency entry with CP305, with CP315, in the assay on CP325, with CP329, in the assay on CP335 and in the assay on DFO2036 was “inactive” in each case.
